Where “and” joins values, the source holds several entries; their conditions need not be identical. Equal entries are not always repeated. The panel holds about 83,000 compounds, 20% with a hit somewhere; the sample as a whole holds those more often.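 The test compound was applied at a single concentration to cells in 96-well plates for 48 hours, and percent growth was recorded.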 Calls of active or inactive are those of the source. Rule for the calls: active = growth percent below 10; inactive = the rest.
system: MDA-MB-468 breast; experiment: NCI-60 one-dose screen, 48 h (100 = growth as untreated, 0 = no growth, -100 = all killed); settings: 10 µM unless noted

**Q.** `N#CCCN(NC(=O)OCc1ccccc1)C(=O)OCc1ccccc1` was tested. Which growth did it give?
**A.** Its growth is 116% (inactive).

**Q.** For `CS(=O)(=O)Nc1ccc(C(=O)NC(C(=O)NO)c2ccc(-c3cccc(F)c3)cc2)cc1` (stereo not given), which growth is on record?
**A.** The growth was 95% (inactive).

**Q.** For `Nc1nc(N)nc(NCc2ccccc2)n1`, which growth is on record?
**A.** Its growth is 114% (inactive).

**Q.** `Cc1nn(-c2ccc(Cl)cc2)c2nc3c(nc12)c(=O)oc1ccccc13` was tested. Which growth did it give?
**A.** The growth was 125% (inactive).

**Q.** With `Cc1cc(O)c(C2=NN(c3ccc(S(N)(=O)=O)cc3)C(c3ccccc3Cl)C2)cc1Cl` (stereo not given) as the compound, how does the growth read?
**A.** The growth was 28.9% (inactive).

**Q.** With `COc1cc2c(cc1O)C(=O)CCCC2` as the compound, how does the growth read?
**A.** Its growth is 87.3% (inactive).

**Q.** For `CN(C)CCCNC1=C(Cl)C(=O)c2ccccc2C1=O`, which growth is on record?
**A.** The growth was -8.11% (active) and -54.1% (active).

**Q.** `O=C(/C=C/c1ccc(Cl)cc1)c1ccc(Nc2nc(NCCO)nc(N3CCOCC3)n2)cc1` was tested. Which growth did it give?
**A.** Its growth is 69.4% (inactive).

**Q.** Which growth does the source give for `CN1CCN(Cc2ccc(NC(=O)c3cncc(C#Cc4cnc5ccc(OCCCS(C)(=O)=O)nn45)c3)cc2C(F)(F)F)CC1` here?
**A.** The growth was -61.6% (active).

**Q.** `OC(COCc1ccccc1)COCc1ccccc1` was tested. Which growth did it give?
**A.** Its growth is 108% (inactive).

**Q.** `Cc1cc(N2CCC(N3CCCC3)CC2)nc(/N=C(\N)Nc2ccc(Cl)c(Cl)c2)n1` was tested. Which growth did it give?
**A.** Its growth is -81.4% (active).

**Q.** With `Nc1nc(N)c2cc(CNc3ccc(C(=O)NC(CC(=O)O)C(=O)O)cc3)ccc2n1` (stereo not given) as the compound, how does the growth read?
**A.** Its growth is 61.4% (inactive).

**Q.** `CNC(=O)c1cc(Oc2ccc(CC(=O)Nc3cc(C(C)(C)C)cn3C)cc2)ccn1` was tested. Which growth did it give?
**A.** The growth was 29.5% (inactive).

**Q.** Which growth does the source give for `COCC(=O)NC/C=C/c1ccc2ncnc(Nc3ccc(Oc4ccc(C)nc4)c(C)c3)c2c1` here?
**A.** The growth was 28.4% (inactive).

**Q.** Which growth does the source give for `O=[N+]([O-])c1cccc(/C=N\Nc2ccccc2)c1` here?
**A.** Its growth is 81.4% (inactive).

**Q.** `CCn1c(SCC(=O)Nc2cccc(C(=O)/C=C/c3cc(OC)c(OC)c(OC)c3)c2)nc2ccccc2c1=O` was tested. Which growth did it give?
**A.** Its growth is 31.8% (inactive).

**Q.** How did the growth turn out when `C=CCn1c(SCC(=O)Nc2ccc(C(=O)/C=C/c3cc(OC)c(OC)c(OC)c3)cc2)nnc1-c1ccc(Cl)cc1` was run?
**A.** Its growth is 2.35% (active).

**Q.** For `C#C[C@]1(O)CC[C@H]2[C@@H]3CC=C4c5sc(C6CCOCC6)nc5CC[C@]4(C)[C@H]3CC[C@@]21C`, which growth is on record?
**A.** The growth was 68.5% (inactive).

**Q.** Which growth does the source give for `Nc1nc(Nc2ccccc2SSc2ccccc2Nc2nc(N)nc(-c3cccc(Cl)c3)n2)nc(-c2cccc(Cl)c2)n1` here?
**A.** Its growth is 95.3% (inactive).

**Q.** With `CC(=O)N1N=C(c2ccc(Cl)cc2)CC1c1c(C)nn(-c2ccccc2)c1N(C)Cc1ccccc1` (stereo not given) as the compound, how does the growth read?
**A.** The growth was 58.9% (inactive).

**Q.** `Cc1nc2c(ccc3ccccc32)s1` was tested. Which growth did it give?
**A.** The growth was 109% (inactive).

**Q.** How did the growth turn out when `CCc1ccc(Oc2cn[nH]c2-c2ccc(OCCc3ccc(F)cc3)cc2O)cc1` was run?
**A.** The growth was 105% (inactive).

**Q.** `COc1cc(C(=O)/C=C/c2cc(-c3cc(OC)c(OC)c(OC)c3)n[nH]2)cc(OC)c1OC` was tested. Which growth did it give?
**A.** The growth was -79% (active).

**Q.** `CC1(C)N=C(N)N=C(N)N1c1ccc(OCC(=O)Nc2ccccc2)c(Cl)c1` was tested. Which growth did it give?
**A.** Its growth is 56.8% (inactive).

**Q.** How did the growth turn out when `COC(=O)/C=C1\SC(=Nc2cccc(Cl)c2)N(CCc2c[nH]c3ccccc23)C1=O` was run?
**A.** The growth was 54.4% (inactive).

**Q.** Which growth does the source give for `Cc1cc(N/N=C/c2ccccn2)nc2ccccc12` here?
**A.** The growth was -13.3% (active).

**Q.** Which growth does the source give for `c1ccc(-c2nnc(-c3c[nH]c4ncccc34)s2)cc1` here?
**A.** The growth was 79.9% (inactive).

**Q.** For `C/C(=N\NC(=O)CSc1nc2ccccc2c(=O)n1Cc1ccc(S(N)(=O)=O)cc1)c1ccc(F)cc1`, which growth is on record?
**A.** Its growth is 114% (inactive).

**Q.** For `c1ccc2c(c1)nc(-n1ccnc1)c1nc3ccccc3n12`, which growth is on record?
**A.** Its growth is 76% (inactive).

**Q.** For `C=C(C)[C@@H]1CC[C@]2(COCCCN)CC[C@]3(C)[C@H](CC[C@@H]4[C@@](C)(CCCNCCCN)[C@H](C(=C)C)CC[C@]43C)[C@@H]12`, which growth is on record?
**A.** Its growth is -53.8% [100 µM] (active).

**Q.** Which growth does the source give for `CCOC(=O)c1c(Nc2ccccc2)nn2c(N)c(C#N)c(-c3ccc(OC)cc3)nc12` here?
**A.** Its growth is 73.1% (inactive).

**Q.** How did the growth turn out when `O=C(O)/C(=C\c1ccc(Cl)cc1)c1ccc(Cl)cc1` was run?
**A.** Its growth is 78.9% (inactive).

**Q.** `CCOC(=O)c1ccccc1OC(=O)NNc1ccccc1` was tested. Which growth did it give?
**A.** Its growth is 83.2% (inactive).

**Q.** How did the growth turn out when `O=C(Nc1ccccc1)c1sc(-c2cccc(C(F)(F)F)c2)cc1O` was run?
**A.** Its growth is 92.3% (inactive).

**Q.** For `CC(=O)c1ccc(-n2cc(CN3CCN(c4cc5c(cc4F)c(=O)c(C(=O)O)cn5C4CC4)CC3)nn2)cc1`, which growth is on record?
**A.** The growth was 72.5% (inactive).

**Q.** For `CCC(=O)N1C/C(=C/c2ccc(OC)cc2)C(=O)/C(=C/c2ccc(OC)cc2)C1`, which growth is on record?
**A.** Its growth is -25.6% (active).

**Q.** Which growth does the source give for `CC[C@@H]1NC(=O)[C@@H]2CCCCN2C(=O)[C@@H]2CCCN2C(=O)[C@@H](NC(=O)[C@H](Cc2cc(F)cc(F)c2)NC(=O)Nc2ccc(C3CC3)cc2F)[C@H](C)OC(=O)[C@@H]2C[C@@H](C)CN2C1=O` here?
**A.** Its growth is -33.6% (active).

**Q.** For `CCCC(=O)NC(c1cccnc1)c1cc(Cl)c2cccnc2c1O` (stereo not given), which growth is on record?
**A.** The growth was 30.2% (inactive).

**Q.** How did the growth turn out when `Cc1ccc2c(n1)C(=O)c1[nH]c3ccccc3c1C2=O` was run?
**A.** The growth was -15.8% (active).

**Q.** Which growth does the source give for `NC(N)=NC(N)=NCCCc1ccccc1` here?
**A.** The growth was -0.206% [100 µM] (active).

Source: PubChem BioAssay (NCI)
